Assay outcomes deposited in PubChem BioAssay by National Center for Advancing Translational Sciences (NCATS).
MBNL1-CUG inh = inhibitors of human MBNL1 binding to CUG repeat RNA; Q9NR56; TR-FRET MBNL1-His/biotin-(CUG)12 binding, 665/545 ratio; Potency, µM (top dose mostly 57.5 µM), inactives show top-dose activity change, negative = inhibition, most hits filed as inhibitors; hit rate 0.036% among 280,000; AID 2675; active means well fitted inhibition curve with a large enough effect in the signal ratio, with a control signal flat, not every such curve was filed as active; inconclusive means small, poorly fitted or top-dose-only effect, or effect the other way, or a change in a side signal; inactive means no such curve, though single readings can be large or run the other way; the % refers to the signal ratio; further: potency means the concentration at half of the fitted maximal effect; on the % scale 0 is the no-effect control and ±100 the full control effect
Target sequence (Q9NR56 whole entry, looked up): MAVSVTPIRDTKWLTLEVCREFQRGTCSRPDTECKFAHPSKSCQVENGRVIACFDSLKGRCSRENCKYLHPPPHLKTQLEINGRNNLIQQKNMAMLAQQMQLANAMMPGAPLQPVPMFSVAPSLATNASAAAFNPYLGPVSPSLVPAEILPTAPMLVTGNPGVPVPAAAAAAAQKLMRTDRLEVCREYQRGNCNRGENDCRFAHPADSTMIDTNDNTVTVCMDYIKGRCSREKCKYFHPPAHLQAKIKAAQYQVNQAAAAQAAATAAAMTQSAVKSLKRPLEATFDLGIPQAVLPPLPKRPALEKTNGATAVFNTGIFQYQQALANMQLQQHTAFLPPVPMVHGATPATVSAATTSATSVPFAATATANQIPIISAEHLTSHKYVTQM
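Ratiometric TR-FRET (665 over 545 nm, excitation 340 nm) tracks disruption of MBNL1-His/biotin-(CUG)12 complex after 60 min at room temperature, with compounds at 92 nM to 58 uM final.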
ASM inhibitor = inhibitors of human secretory acid sphingomyelinase; P17405; placental ASM, HMU-PC fluorogenic substrate, 60 min; Potency, µM (highest dose often 57.5 µM), for inactives: at the top dose activity change, negative = inhibition, hits mostly inhibitors; hit rate 0.006% among 340,000; AID 504937; active means well fitted inhibition curve with a large enough effect; inconclusive means small, poorly fitted or top-dose-only effect; inactive means no such curve, though single readings can be large or run the other way; further: potency means the concentration at half of the fitted maximal effect
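Fluorescence read-out (Ex 386 nm, Em 447 nm) after stopping the reaction at pH 10. Enzyme: ASM from human placenta; substrate HMU-PC0, 9 uM final; 60 min, 37 °C. Compound preincubation 10 min, ambient temperature.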
CXXC DNA block = blocks binding of human MLL CXXC domain to DNA. Q03164. hit rate 0.037% among 290,000. Potency, µM (series often up to 115 µM), without a hit: at the highest dose activity change, negative = inhibition, actives largely listed as inhibitors. MLL-CXXC / FITC-HOXA9 DNA fluorescence polarization; active means well fitted inhibition curve with a large enough effect in the polarisation, with a control signal flat, not every such curve was filed as active; inconclusive means small, poorly fitted or top-dose-only effect, or effect the other way, or a change in a side signal; inactive means no such curve, though single readings can be large or run the other way; the % refers to the polarisation; further: potency means the concentration at half of the fitted maximal effect
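Purified MLL-CXXC (added from a 7 uM solution) was preincubated 5 min at ambient with pinned compounds in 50 mM Tris-HCl pH 7.5, 50 mM NaCl, 1 mM DTT, 0.05% BSA. Fluorescein-labeled HOX-A9 DNA (50 nM solution) followed, 30 min, then polarization read.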
Menin MLL FP FL = inhibitors of human menin-MLL interaction, wild-type MLL peptide; Fluorescence polarization, fluorescein-MLL peptide displacement from menin; FP activity change, % at 61.4 µM; 290,000 tested, under 10 active; AID 1766; active means well fitted curve in the direction sought with a large enough effect in the polarisation, not every such curve was filed as active; inconclusive means small, poorly fitted or top-dose-only effect, or effect the other way, or a change in a side signal; inactive means no such curve, though single readings can be large or run the other way; the % refers to the polarisation; further: % of control where 0% means no effect
Akt phos inh = Akt phosphorylation inhibition | hit rate 0.32% among 360,000 | activity change, % for hits at 50 µM | Neuro2A IGF-stimulated pAkt S473 HTRF, 20 min; stronger effect = lower value; in the data active means activity change below about -80%; inconclusive means mostly about -51% to -80%; further: on the % scale 0 is the no-effect control and ±100 the full control effect
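Neuro2A cells (4,500/well, DMEM with 0.5% FBS) were treated with compound at a single 50 µM final concentration, stimulated with 6 nM IGF for 20 min at 37 °C, and lysed. Phospho-Akt Ser473 was read by HTRF as 665/615 ratio ×10^4.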
Menin-MLL TR inh = displaces Texas Red mutant MLL peptide from human menin. O00255. Menin + Texas Red MLL mutant peptide, fluorescence polarization. Potency, µM (top dose mostly 61.6 µM), for the others: at the top dose FP activity change, negative = inhibition, actives largely listed as inhibitors. hit rate 0.23% among 270,000. AID 1768; active means well fitted inhibition curve with a large enough effect in the polarisation, with a control signal flat, not every such curve was filed as active; inconclusive means small, poorly fitted or top-dose-only effect, or effect the other way, or a change in a side signal; inactive means no such curve, though single readings can be large or run the other way; the % refers to the polarisation; further: potency means the concentration at half of the fitted maximal effect; % of control where 0% means no effect
An asterisk follows results filed as active; i = inactive; ? = inconclusive; . = not tested or not shown; ! = not confirmed by another sample; [ ] = remark or other dose. Sampled rows, rich in hits. Any-hit rate of the full collection: about 0.45%.

SMILES | MBNL1-CUG inh | ASM inhibitor | CXXC DNA block | Menin MLL FP FL | Akt phos inh | Menin-MLL TR inh
C#CCOC(=O)Nc1cccn(Cc2c(Cl)cccc2Cl)c1=O | 11% | -1% | 4% | 0 | -120%* | -12%
O=C(Oc1cccc2cccnc12)c1ccco1 | 1% | 2% | -7% | 0 | -110%* | 13%
COc1ccc(-c2[nH]ncc2CN(C)CCc2c(C)n[nH]c2C)c(F)c1 | -6% | 6% | -12% | 3 | i | 1%
CN1CCN(c2nc3c(c(=O)n(C)c(=O)n3C)n2CC(=O)C23CC4CC(CC(C4)C2)C3)CC1 | 1% | -3% | -15% | -1 | -82%* | -9%
CCOc1ccc2[nH]c(=O)c(CN(Cc3ccccc3)C(=O)N3CCCC3)cc2c1 | -4% | 9% | 8% | 2 | -132%* | 3%
CCC(C)NS(=O)(=O)c1ccc(OC)c(Cl)c1Cl (stereo not drawn) | -1% | -1% | 7% | 3 | -122%* | -9%
S=c1[nH]nc(COc2ccccc2)n1C1CCCCC1 | -6% | -5% | 6% | 5 | -101%* | -6%
CC1CCCN(C(=O)c2ccccc2OC2CCN(S(C)(=O)=O)CC2)C1 (stereo not drawn) | -14% | 6% | 1% | -1 | i | -11%
COc1ccc(C2=C(Nc3ccc(F)cc3)c3ccccc3C2=O)cc1 | 0% | -5% | 15% | 1 | -137%* | ?
Cc1ccc(C(=O)CC2(O)C(=O)N(Cc3ccccc3)c3ccccc32)o1 (stereo not drawn) | -2% | -1% | 8% | 1 | . | 18%
O=C1CC(N(CCc2ccccc2)C(=S)Nc2ccccc2)C(=O)N1c1ccccc1 (stereo not drawn) | 2% | -6% | 4% | -2 | i | ?
O=C1c2ccccc2NC(c2ccco2)N1O (stereo not drawn) | 1% | 1% | -2% | ? | i | ?
CC(C)(C)c1ccc(C(=O)NCCN2CCCC2)cc1 | 2% | -2% | 7% | -2 | i | 14%
Cc1ccc(NC(=O)CN(C)c2ccc(S(=O)(=O)N3CCN(C)CC3)cn2)cc1 | -9% | 1% | -9% | 0 | -102%* | 0%
Cc1cc(N2CCOCC2)nc(SCc2ccc(Cl)cc2Cl)n1 | -14% | -9% | -2% | 7 | -110%* | 11%
Cc1coc(C)c1C(=O)CC1(O)C(=O)N(Cc2ccccc2)c2ccccc21 (stereo not drawn) | 0% | 1% | 0% | -1 | -95%* | 0%
O=S(Cc1cc(Sc2ccccc2)nc(-c2ccccc2)n1)c1ccccc1 (stereo not drawn) | 2% | 1% | -1% | -1 | i | .
COc1cccc(N2CCN(CC(=O)Nc3nc4c(s3)CC(C)CC4)CC2)c1 (stereo not drawn) | 1% | -4% | -3% | 6 | -89%* | 0%
COc1ccc(NS(=O)(=O)c2cc(NC(=O)CCNC(C)=O)ccc2N2CCCCC2)cc1 | . | -3% | . | . | i | .
CN(c1ccc(C(=O)N2CCCCC2)cc1)S(=O)(=O)c1cccs1 | -3% | 5% | 36% | -1 | i | 3%
O=C(Nc1nc(-c2ccc3c(c2)Cc2ccccc2-3)cs1)c1ccccc1 | -2% | 5% | 5% | 2 | i | 16µM*
CC(C)CCn1nnnc1C(C(C)C)N1CCC(C(N)=O)CC1 (stereo not drawn) | -29% | 2% | -4% | 4 | -100%* | -11%
CC(C)CC(=O)Nc1cccc(-c2cn3ccsc3n2)c1 | 5% | 2% | 4% | 4 | i | 14%
COC(=O)C1OC2(OC1C(=O)OC)c1ccccc1-c1ccccc12 (stereo not drawn) | 3% | 4% | 3% | 8 | -120%* | -11%
COC(=O)c1ccc2nc(-c3cccc(Br)c3)c(CC3CCCCC3)n2c1 | . | . | . | . | i | .
SMILES | MBNL1-CUG inh | ASM inhibitor | CXXC DNA block | Menin MLL FP FL | Akt phos inh | Menin-MLL TR inh
O=C(Nc1ccon1)c1ccc(S(=O)(=O)N2CCCCCC2)cc1 | 2% | -3% | -1% | 2 | -116%* | -8%
Cc1ccc(CS(=O)Cc2ccc(C(=O)NC3CCCC(C)C3C)o2)cc1 (stereo not drawn) | 0% | 0% | 4% | 0 | i | 8%
Cc1nc2c([nH]1)c(=O)n(C)c(=O)n2Cc1ccco1 | . | . | 9% | ? | . | 16µM*!
CC(=O)N[C@@H](CC(C)C)C(=O)N[C@@H](CC(C)C)C(=O)N[C@H](C=O)CCCN=C(N)N | . | . | . | 0 | . | 1%
Cn1c(=O)c2c(nc(N3CCOCC3)n2CC(=O)C23CC4CC(CC(C4)C2)C3)n(C)c1=O | -15% | 1% | 11% | 2 | i | -11%
COC(=O)N/N=C/c1c(C)c(C(=O)c2ccc(F)cc2)n2ccccc12 | ? | -2% | 11% | 5 | i | 8%
O=C(CCSc1ccc(Cl)cc1)c1cccs1 | 2% | -9% | 49% | 0 | -107%* | -18%
O=C(Nc1cccn(Cc2c(Cl)cccc2Cl)c1=O)C1CC1 | 11% | 1% | 4% | -4 | i | 6%
COCCNC(=O)C1CCCN(Cc2cccc(Cl)c2)CC1 (stereo not drawn) | . | . | . | . | i | .
Cc1cc(N)ccc1N1CCCC1 | ? | -10% | ? | 2 | i | 28µM*
CCCCNC(=O)COC(=O)c1c2c(nc3ccccc13)CCC2 | 8% | 0% | 0% | 8 | i | ?
Cc1nnc(NC(=O)CSc2nc3ccccc3o2)s1 | 3% | 5% | 6% | -1 | i | -2%
Cc1cc(C)cc(N(CC(=O)Nc2ccc(-c3nc4ccc(C)cc4s3)cc2)S(C)(=O)=O)c1 | . | 37% | 12% | 2 | i | 13%
CN1CCN(S(=O)(=O)c2cccc(S(=O)(=O)c3ccc(Cl)c(Cl)c3)c2)CC1 | ? | 0% | 12% | -6 | -108%* | 6%
CC1CCCCC12NC(=O)N(CC(=O)Nc1sc3c(c1C(N)=O)CCC3)C2=O (stereo not drawn) | 2% | -3% | -11% | ? | -120%* | ?
CCCCOc1ccc(-c2c(C#N)c(N)nc(SCC(N)=O)c2C#N)cc1 | ? | -30% | -6% | 2 | i | 13µM*
O=C(Nc1ccccc1)Nn1cnnc1 | ? | 2% | -5% | 5 | i | 0%
CCCCC/C=C\C/C=C\CCCCCCCC(=O)O[C@@H](CO)COC(=O)CCCCCCCCCCCCCCCCC | . | . | . | -2 | . | -6%
CCOC(=O)c1cnc2c(OC)cccc2c1N1CCN(c2ccc(OC)cc2)CC1 | ? | -11% | 1% | 5 | -128%* | ?
